Out of some 300,000 compounds screened, about 37,000 (12%) were called active. No stated cut-off is given here; in the data, active means max response mostly above about 13% (no sharp cut-off); inactive means mostly below about 14%. Many of the other results were omitted from the sample, so actives are more common in it than they were.

A short description of the test: Cycloheximide Counterscreen for Small Molecule Inhibitors of Shiga Toxin. Further: read at 38.3 µM for the half of the compounds with a filed dose; 0% is about no effect. To be noted: cell reporter, cycloheximide protein synthesis inhibition counterscreen; stronger effect = higher value. (In general: Counterscreens check selectivity or assay interference.)
Take `COc1cc(OC)c(S(=O)(=O)Nc2ccccc2C(=O)O)cc1S(=O)(=O)Nc1ccccc1C(=O)O`: the max response was -2.35% (inactive).

Take `COc1ccc(-c2nn(-c3ccccc3)cc2/C=N/Nc2ccccn2)cc1OC`: the max response is 14.8% (active).

On to `CCc1nn(CCCN2CCN(c3cccc(Cl)c3)CC2)c(=O)n1CCOc1ccccc1`, for which the max response is -3.76% (inactive) [middle of 4 runs].

On to `O=C(c1ccccc1F)N(Cc1ccccc1)Cc1ccccc1`, for which the max response was -2.08% (inactive).

Regarding `CCOC(=O)C1C/C(=C\C(C)=O)c2cccc(C(F)(F)F)c2O1` (stereo not drawn), the max response was -2.62% (inactive).

Take `COC(=O)c1cc(Cl)c(NC(=O)c2ccco2)cc1OC`: the max response was 3.33% (inactive).

In the case of `C=CCN(C(=O)Cn1ncc2c1-c1cc(C)ccc1OC2)c1ccccc1`, the max response is -3.22% (inactive).

Regarding `Nc1nonc1-n1nnc(C(=O)N/N=C/c2cc(Br)ccc2O)c1CSC1=NCCS1`, the max response was -2.34% (inactive).

With `COc1ccc(CC(=O)Nc2ccccc2NC(=O)c2ccco2)cc1OC`, the max response was 6.8% (inactive).

On to `O=C1OCCN1C(=O)[C@H]1[C@H](c2ccc(Cl)cc2)C(c2cccc(Cl)c2)=NN1c1ccc(Br)cc1`, for which the max response is 1.68% (inactive).

In the case of `COc1ccc(CCNC(=O)/C(C#N)=C2\N=C(NC(=O)c3cccs3)c3ccccc32)cc1`, the max response was -2.25% (inactive).

Take `O=C1N=C(N2CCOCC2)S/C1=C\C=C/c1ccccc1`: the max response was 44.4% (active).

Turning to `COc1ccccc1OCCn1c(SCC(N)=O)nc2ccccc21`, the max response was -1.3% (inactive).

`Cc1cc(=O)[nH]c(N/N=C/c2c(C)nn(-c3ccccc3Cl)c2Cl)n1`: the max response was 10.2% (active).

Regarding `CC(=O)Nc1ccc(-c2cn3cccnc3n2)cc1`, the max response is 25.4% (active).

On to `Cn1c(SCC(=O)N2CCOCC2)nnc1-c1ccc(NC(=O)c2ccccc2F)cc1`, for which the max response was -4.11% (inactive).

Take `COc1cc(NC(=S)N2CCCC(C)C2)cc(OC)c1OC` (stereo not drawn): the max response was -2.44% (inactive).

On to `N/C(=N\S(=O)(=O)c1cc(C(F)(F)F)cc(C(F)(F)F)c1)c1cccs1`, for which the max response is 0.609% (inactive).

Regarding `O=C(NCc1cccs1)c1ccc2c(c1)ncn2C1CCCC1`, the max response was 31.8% (active).

For the molecule `O=C(O)CN1CCN(C(c2ccccc2)c2ccccc2)CC1`, the max response is -0.558% (inactive).

For the molecule `CCOC(=O)C1CCN(Cc2c(C(=O)N3CCOCC3)nc3c(C)cccn23)CC1`, the max response was -0.834% (inactive).

With `C=CCN1CN(S(=O)(=O)c2ccc(OC)cc2)c2nc3ccccc3nc21`, the max response is 15.9% (inactive).

For the molecule `CCn1c(=O)n(CC)c2cc(N3CCCC3)c(NC(=O)c3ccccc3Br)cc21`, the max response was -1.85% (inactive).

Regarding `CCOCCCNc1c(CC)c(C)c(C#N)c2nc3ccccc3n12`, the max response is -2.64% (inactive).

Take `O=C(COC(=O)c1cc(=O)[nH]c2ccccc12)Nc1nc(-c2cccc(Br)c2)cs1`: the max response was 0.762% (inactive).

In the case of `Cc1cc(C)cc(C(=O)N(CCc2ccccc2)C2=CC3CCC(C2)N3C)c1` (stereo not drawn), the max response was 3.92% (inactive).

As for `CC(C)Cn1cnc2c1c(=O)n(CC(=O)NN)c(=O)n2Cc1ccccc1`, the max response was 0.845% (inactive).

On to `CCOc1cccc(/C=N/N2C(=O)CSC2=S)c1O`, for which the max response was 13.3% (active).

As to `Cc1ccc(-n2c(-c3ccc(Cl)cc3)n[nH]c2=S)cc1`, the max response was -1.99% (inactive).

In the case of `CCNC(=O)N1c2ccccc2Sc2ccccc21`, the max response is -0.857% (inactive).

As to `CCOC(=O)C1CCCN(S(=O)(=O)c2ccc3c(c2)C(C)(C)C(=O)N3C)C1` (stereo not drawn), the max response is -2.15% (inactive).

On to `COc1ccc(Nc2ncc(F)c(N3CCOCC3)n2)cc1`, for which the max response was 27.6% (active).

With `O=C(Nc1ncc([N+](=O)[O-])s1)C1COc2ccccc2O1` (stereo not drawn), the max response was 49.4% (active).

On to `COc1ccc(CCNC(=O)CSCc2ccc(Br)cc2)cc1OC`, for which the max response was 1.16% (inactive).

In the case of `COc1ccc(S(=O)(=O)Nc2cccc3cccnc23)c(N)c1`, the max response is 23.5% (inactive).

On to `Cn1c(SCC(=O)Nc2ccc(Cl)cc2)nc(O)cc1=O`, for which the max response was -0.536% (inactive).

Consider `COc1cc(NC(=O)C2=C(C)OCCS2)c(Cl)cc1C(=O)NCCN1CCN(C)CC1`, for which the max response was -6.54% (inactive).

Consider `Cc1ccc(OCCOCCOc2ccc(Br)cc2/C=N\NC(=O)c2ccncc2)cc1`, for which the max response is -4.52% (inactive).

`CN(c1ccccc1)c1nc(N)c([N+](=O)[O-])c(NCc2ccco2)n1`: the max response is 1.96% (inactive).

Turning to `Cc1ccc(S(=O)(=O)c2c[nH]c3ccc(C)cc3c2=O)cc1`, the max response was -2.63% (inactive).

On to `Cc1nc2ccc(C(=O)N3CCSCC3)cc2s1`, for which the max response was 11.3% (active).

As for `O=C(NC1CCCCC1)c1cc(C2CC2)on1`, the max response is 40.8% (active).

As for `Cc1cccc(NC(=O)Cn2c(=O)n(Cc3ccccc3)c(=O)c3c(C)c(C)sc32)c1`, the max response was -2.17% (inactive).

For the molecule `O=C(NC1=NCCS1)[C@H](Cc1ccccc1)N1C(=O)c2ccccc2C1=O`, the max response was -2.74% (inactive).

In the case of `Cc1ccccc1C(CC(=O)c1cccs1)C(C#N)C#N` (stereo not drawn), the max response is 58.6% (active).

As for `CC(C)N1CCC(=NNc2ccc([N+](=O)[O-])cc2S(=O)(=O)N2CCOCC2)CC1`, the max response was -2.55% (inactive).

As to `Cc1ccc2oc(C(=O)N3CCN(C)C[C@@H]3C(C)C)c(C)c2c1`, the max response was 22.3% (active).

In the case of `CC(C)(C)NC(=O)COc1ccc(CNc2ccc3[nH]c(=O)[nH]c3c2)cc1`, the max response is -1.49% (inactive).

In the case of `Cc1ccc(C)c(Cn2cnc3c(oc4ccccc43)c2=O)c1`, the max response was 20.1% (active).

As for `COc1ccc(C(=O)Nc2ccc3nc(N4CCCCC4)cc(C)c3c2)cc1OC`, the max response was -1.84% (inactive).

For `Cn1c(=N)n(CC(O)c2cccs2)c2ccccc21` (stereo not drawn), the max response was -3.56% (inactive).

With `Cc1ccc(N(Cc2ccccc2O)C(=O)c2ccccc2F)cc1`, the max response is -1.08% (inactive).

In the case of `COc1cccc(NC(=O)CN(C)C(=O)/C=C/c2cc(OC)ccc2OC)c1`, the max response was -0.59% (inactive).

In the case of `CCOc1ccc(CCNC(=O)C(CC)n2nc(C)n3c(cc4sccc43)c2=O)cc1OCC` (stereo not drawn), the max response is -1.8% (inactive).

For `CCN1CCc2nc(NC(=O)c3cc(F)c(F)cc3Cl)sc2C1`, the max response is 18.8% (active).

As for `OCCC1CN(Cc2cnc(-c3ccccc3)s2)CCN1CCc1ccccc1` (stereo not drawn), the max response was -2.01% (inactive).

Turning to `CCCN(CCC)S(=O)(=O)c1ccc(C(=O)N2CC3CCC(CC3)C2)cc1`, the max response is -1.36% (inactive).

Consider `CC(=O)N(c1ccc2oc(=O)sc2c1)S(=O)(=O)c1ccc(C)cc1`, for which the max response was -5.66% (inactive).

In the case of `CC(NCC(=O)Nc1cc(Cl)cc(Cl)c1)c1ccccc1` (stereo not drawn), the max response is -2.23% (inactive).

Consider `Cc1cc2c(c(=O)n1Cc1ccccc1)C1O[C@](CCCCN3C(=O)c4ccccc4C3=O)(Cc3ccccc31)O2`, for which the max response was -2.41% (inactive).

With `Cc1cccnc1NC(=O)Cn1c(=O)oc2ccccc21`, the max response was -0.475% (inactive).

On to `COc1ccccc1C(=O)Nc1cccc(C(=O)N2CCOCC2)c1`, for which the max response was -2.39% (inactive).

Turning to `CC1CCCN(c2ccc(C(=O)NCCc3ccccc3)cn2)C1` (stereo not drawn), the max response is 66.7% (active).

For the molecule `O=C1CCc2cc(S(=O)(=O)N3CCC(C(=O)NCc4ccccc4Cl)CC3)ccc2N1`, the max response was 5.54% (inactive).

For `COc1ccc2cc(C(=O)NCC3CCCO3)[nH]c2c1` (stereo not drawn), the max response was 62.1% (active).

As to `Cc1ccc(NC(=O)Cn2cccc2C2=NC(c3ccccc3)CO2)c(C)c1` (stereo not drawn), the max response was -4.36% (inactive).

With `COc1ccc2[nH]c(=O)c(-c3noc(-c4ccc(F)cc4)n3)cc2c1`, the max response is 41% (active).

For `CCOC(=O)Cc1csc(SCc2cc(=O)oc3cc(O)ccc23)n1`, the max response is -1.72% (inactive).

On to `Cc1ccc(-c2nnc(-c3ccc(NC(=O)c4cccs4)cc3)o2)cc1`, for which the max response is -3.98% (inactive).

Turning to `COc1ccc(CNc2nnnn2C)cc1`, the max response is -1.69% (inactive).

Turning to `O=C(Nn1c(SCc2ccc([N+](=O)[O-])cc2)nc2ccccc2c1=O)c1ccc(F)cc1`, the max response was 116% (active).

Regarding `CCCOc1ccc(C2=CSC3=NCCN23)cc1Cl`, the max response was 1.92% (inactive).

In the case of `Cc1ccccc1-n1cc(CNC(=O)C2CCC(=O)N(C3CC3)C2)cn1` (stereo not drawn), the max response is -1.75% (inactive).

For `CN1CCN(c2ccc(CNS(=O)(=O)c3cccc(F)c3)cc2)CC1`, the max response was -2.69% (inactive).

Take `Cc1nnc(C)c2c(C)n(N)c(C)c12`: the max response is -2.66% (inactive).

With `COc1ccc(NC(=S)NCCNC(C)=O)cc1`, the max response was 0.644% (inactive).

As to `COCCCNC(=O)CN1C(=O)CSc2ccc(S(=O)(=O)N3CCOCC3)cc21`, the max response is -0.345% (inactive).

With `CCCCC(CC)C(=O)Nc1ccc(Cl)cn1` (stereo not drawn), the max response is -1.66% (inactive).

On to `CCCn1c(C2CCCN2c2nc(-c3ccc(OC)cc3)cs2)nc2ccccc21` (stereo not drawn), for which the max response was 3.07% (inactive).

Regarding `O=C(CCS(=O)(=O)c1ccc(Br)cc1)NCCc1ccc(Cl)cc1`, the max response was -3.3% (inactive).

Regarding `COc1ccc(C(C)NC(=O)C2CCCC2)cc1` (stereo not drawn), the max response was -0.457% (inactive).

Take `Cc1cccc(NC(=O)c2sc3nc4c(c(-c5ccco5)c3c2N)CCC4)c1`: the max response was 20.8% (inactive).

`C/C(=N\N(C)C)c1ccc(OCCOc2ccc([N+](=O)[O-])cc2)cc1`: the max response is 10.2% (inactive).

Regarding `Cc1occc1C(=O)Nc1nnc(-c2ccncc2)s1`, the max response was 15.8% (inactive).

With `CCN1CCN(C(=O)CCN2C(=O)c3ccccc3C2=O)CC1`, the max response was -1.33% (inactive).

`O=C(COC(=O)c1ccc(S(=O)(=O)Nc2ccccc2)cc1)NCC1CCCO1` (stereo not drawn): the max response is -1.31% (inactive).

Take `COc1ccc(OCC(=O)Nc2cc(C)c(Cl)cc2OC)c([N+](=O)[O-])c1`: the max response was 13.9% (active).

`COc1cc(C2NC(=O)NC(c3ccccc3)=C2C(C)=O)c(Br)cc1OCC(N)=O` (stereo not drawn): the max response is -1.35% (inactive).

Regarding `O=C(Nc1ccc(S(=O)(=O)N2CCOCC2)cc1)c1ccc2ncsc2c1`, the max response was 43.1% (active).

On to `Cc1ccc(NS(=O)(=O)c2ccc3c(c2)oc(=O)n3C)c(C)c1`, for which the max response was 0.896% (inactive).

For `CCOc1ccc(S(=O)(=O)NCCSc2ccccc2)cc1`, the max response was -2.61% (inactive).

`c1ccc2sc(SNC3CCCCC3)nc2c1`: the max response is 43.3% (active).

In the case of `CN(C)c1ccc(/C=N/Nc2cc(N3CCOCC3)nc(N3CCOCC3)n2)cc1`, the max response is -1.93% (inactive).

Consider `CCOCCCNc1nc(-c2ccccc2)nc2ccccc12`, for which the max response was 7.13% (inactive).

Regarding `N#Cc1nc(Cc2cccc3ccccc23)oc1NCc1ccc2c(c1)OCO2`, the max response is -2.28% (inactive).

For the molecule `COc1ccc2[nH]c(C(=O)N3CCN(C)CC3)c(C)c2c1`, the max response is 7.26% (inactive).

As to `CCCCNC(=O)C1(O)c2ccccc2NC(=O)N1c1ccc(Cl)cc1` (stereo not drawn), the max response is 7.78% (inactive).

Turning to `O=C(CSc1nnc(-c2ccccc2O)o1)NC1CCCCC1`, the max response is -5.38% (inactive).

(Values after PubChem BioAssay AID2314 (National Center for Advancing Translational Sciences (NCATS), 2010).)
